RORgamma inh = inhibitors of mouse ROR gamma transcriptional activity | P51450 | Drosophila S2 Gal4-RORgamma UAS-luciferase reporter, 20 h | Potency, µM (series often up to 53.6 µM), hits mostly inhibitors | actives 5.4% (n = 310,000); further: nearly all actives have a fitted effect of over 60% in size
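Drosophila Schneider cells stably carrying a metallothionein-driven Gal4 DBD–ROR gamma fusion and a UAS-Photinus luciferase reporter were exposed to compound for 1 hr, then induced with copper sulfate (700 uM final) for 20 hr at ambient temperature before luminescence reading.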
NPSR antag = blocks cAMP signaling of the human neuropeptide S receptor | actives 1% (n = 220,000) | AID 1461 | Potency, µM (titrated, usually from 38.3 µM), hits mostly inhibitors | CHO-NPSR cells, cAMP TR-FRET, antagonist mode | Q6W5P4; further: nearly all actives have a fitted effect of over 50% in size
B2AR arrestin = recruits beta-arrestin to the human beta2-adrenergic receptor; P07550; beta-arrestin recruitment to beta2AR, cell-based reporter; Potency, µM (highest dose often 46.1 µM), usual class: activators; actives 0.02% (n = 330,000); AID 492947; further: nearly all actives have a fitted effect of over 65% in size
Target sequence (P07550 whole entry, looked up): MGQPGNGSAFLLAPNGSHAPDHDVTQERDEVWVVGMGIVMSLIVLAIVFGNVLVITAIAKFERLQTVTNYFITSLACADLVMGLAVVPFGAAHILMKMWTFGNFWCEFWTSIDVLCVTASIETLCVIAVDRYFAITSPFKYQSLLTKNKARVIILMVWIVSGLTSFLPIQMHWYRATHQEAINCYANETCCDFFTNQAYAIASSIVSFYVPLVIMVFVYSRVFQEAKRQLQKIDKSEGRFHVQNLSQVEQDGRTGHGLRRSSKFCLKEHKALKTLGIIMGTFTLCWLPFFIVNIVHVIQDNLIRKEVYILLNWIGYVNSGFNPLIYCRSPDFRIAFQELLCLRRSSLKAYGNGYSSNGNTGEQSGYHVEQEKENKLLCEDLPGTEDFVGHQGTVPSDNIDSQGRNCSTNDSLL
VP16 counter = inhibits Gal4-VP16 luciferase reporter, ROR gamma counter-screen; Drosophila S2 Gal4-VP16 UAS-luciferase, luminescence, 20 h; Potency, µM (series often up to 53.6 µM), hits mostly inhibitors; actives 3.5% (n = 310,000); AID 2546;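 further: Gal4-VP16 expression switched on by copper sulfate through the metallothionein promoter; nearly all actives have a fitted effect of over 50% in size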
Numbers stand for hits; – = inactive; ? = inconclusive; · = not tested or not shown; [ ] = dose if it differs, or a comment. A selection: hits, their analogues and other compounds. The true share with any hit is near 5.7%. The call rests on the fitted dose curve; in most records, active means well fitted curve in the direction sought with a large enough effect; inconclusive means small, poorly fitted or top-dose-only effect, or another doubt; inactive means no such curve, though single readings can be large; an effect the other way counts as inactive or inconclusive.

SMILES	RORgamma inh	NPSR antag	B2AR arrestin	VP16 counter
CCCCCCCCCCCCCCCCCCOC[C@H](COP(=O)([O-])OCC[N+](C)(C)C)OC(C)=O	–	·	·	–
CCOC(=O)CCN1C(=O)[C@H]2[C@H]3[C@H](O)[C@H](O)C/C(=N/OCc4ccccc4)[C@H]3CC[C@@H]2C1=O	–[10 µM]	·	·	–[10 µM]
CC12CC3CC(C)(C1)CC(C(=O)N1CCN(C(=O)c4ccco4)CC1)(C3)C2	?	·	–	–
CCCOc1ccc(/C=N/NC(=S)Nc2ccccc2[N+](=O)[O-])c(O)c1	–	–	–	–
CCOC(=O)C1(Cc2ccc(Cl)cc2)CCN(Cc2nccn2CC)CC1	3.2µM	–	–	13µM
CC(=O)c1ccc(NC(=S)Nc2ccc(N3CCOCC3)cc2)cc1	–	–	–	–
C=CCN(CC=C)Cc1nc(N)nc(Nc2ccccc2C)n1	13µM	–	–	–
COC(=O)N/N=C/c1ccc(-c2ccc(C)c(Cl)c2)o1	?	–	–	–
Cc1ccc2c(C)nc(N/C(N)=N/S(=O)(=O)c3ccccc3)nc2c1	–	·	–	–
Cc1[nH]c(=O)c(C(=O)/C=C/c2ccccc2F)c2c1CCCC2	5.62µM	–	–	5.62µM
Cc1cc(NC(=O)c2cc(C(C)(C)C)oc2C)no1	13µM	–	–	–
Cc1cc2nc(CCN(Cc3cccnc3)C(=S)Nc3ccc(F)cc3)[nH]c2cc1C	–	–	–	–
CC(C)(C)c1ccc(/C=N/NC(=O)c2ccccn2)cc1	10µM	–	–	–
CNC(=O)NC(=S)NC(=O)c1ccc(OC)cc1	11.2µM	–	–	–
N#Cc1c2n(c3c(=O)[nH]cnc13)CCCC2	–	–	–	–
COc1ccc(N2CSC3=C(C#N)C(c4cccc(OC)c4OC)CC(=O)N3C2)cc1 (stereo unspecified)	–	–	–	–
Cc1ccc(NC(=O)c2nc(S(=O)(=O)Cc3ccccc3)ncc2Cl)cc1	?	·	–	2.24µM
CC(C)C[C@H](NC(=O)c1nc[nH]c1C(=O)N[C@@H](CC(C)C)C(=O)OC(C)(C)C)C(=O)OC(C)(C)C	?	?	–	11µM
CC1C(=O)N2CCCc3cc(NC(=O)C(=O)NCc4ccccn4)cc1c32 (stereo unspecified)	·	·	–	·
Cc1ncsc1C(=O)Nc1nc2c(s1)CCCC2	–	–	–	–
Cc1cc(-c2ccccc2)nc(SCC(=O)N2CCCC2)n1	–	–	–	–
CC1=NN(c2ccc(C(=O)O)cc2)C(=O)/C1=C\c1ccc(OC(=O)c2cccs2)cc1	11µM	–	–	–
Cn1cccc1C(=O)N1CCC2(CC1)CN(C(c1ccccc1)c1ccccc1)C2	–	·	·	–
COc1ccc(-c2cc3nc(C)n(N)c(=O)c3s2)cc1	1.8µM	–	–	1.3µM
O=C1C=CC(O)(c2cc(=O)c3c(O)cc(O)cc3o2)C=C1	3.2µM	–	?	2.8µM
SMILES	RORgamma inh	NPSR antag	B2AR arrestin	VP16 counter
O=c1oc2c(CN3CCOCC3)c(O)ccc2c2c1CCCC2	–	–	–	–
COCCNC(=S)N(CCc1c(C)[nH]c2ccc(Cl)cc12)Cc1cccs1	?	–	–	?
O=C(Nc1cccc(F)c1)N1CCC2(CCNCC2)CC1	–	·	·	–
Cc1ccc(-c2csc(=S)[nH]2)cc1	7.1µM	–	–	?
CCCC[C@H](NC(=O)[C@H](CC(C)C)NC(=O)[C@@H](Cc1c[nH]c2ccccc12)NC(=O)[C@H](Cc1ccccc1)NC(=O)[C@@H](Cc1c[nH]c2ccccc12)NC(=O)[C@H](CC(N)=O)NC(=O)[C@@H](Cc1c(Cl)cccc1Cl)NC(=O)[C@@H]1CCCN1C(=O)[C@H](Cc1ccccn1)NC(=O)[C@@H]1CCCN1C(=O)[C@H](N)CCCCNC(=O)c1cccnc1)C(N)=O	–	·	·	–
Cc1c(CN2CCC(CO)(Cc3cccc(C(F)(F)F)c3)CC2)c2ccccc2n1C	7.1µM	?	–	8.9µM
Cc1ccc2nc(-c3cccnc3)cc(C(=O)N3CCN(c4ccc([N+](=O)[O-])cc4)CC3)c2c1	–	5.01µM	–	–
O=C(C1=C[C@@H](C2CCCCC2)C[C@@H](OCc2ccc(CO)cc2)O1)N1CCN(Cc2ccccc2)CC1	?	?	–	13µM
Cc1ccc(NC(=S)NCc2ccc(F)cc2)c(C)c1	5.6µM	·	–	5.6µM
Cc1cccc(/C=N/n2c(COc3ccccc3)n[nH]c2=S)c1	7.1µM	·	–	?
CCNC(=S)N/N=C/c1cccs1	0.79µM	?	?	1.4µM
COc1cc(C(=O)NC(=S)Nc2cccc3nc(C)ccc23)cc(OC)c1OC	–	–	–	–
COc1ccc(NC(=S)Nc2ccccc2)cc1	?	–	–	?
CCc1nnc(NC(=O)c2cccc(S(=O)(=O)N3CCN(c4ccccc4)CC3)c2)s1	13µM	–	–	?
Oc1ccc(-c2nnc(SCC3CCCCC3)o2)cc1	3.2µM	?	–	8.9µM
COCCCNC(=O)CNC(=S)N(Cc1ccccc1)Cc1cccnc1	–	–	–	–
CCc1ccc(C(C)NC(=S)NCc2ccc(F)cc2)cc1 (stereo unspecified)	2.2µM	·	–	5µM
C=CCc1cc(/C=C2/NC(=O)N(CC(=O)OC)C2=O)cc(OC)c1O	?	–	–	–
C[C@H]1[C@H](C)CC[C@]2(C(=O)O)CC[C@]3(C)C(=CC[C@@H]4[C@@]5(C)C[C@@H](O)[C@H](O)C(C)(C)[C@@H]5CC[C@]43C)[C@H]12	10µM	–	–	?
Cc1ccc(N2C(S)=C(C#N)C(=O)NC2c2ccco2)cc1 (stereo unspecified)	16µM	–	–	–
COc1ccccc1NC(=O)CN1CCN(CC(=O)Nc2ccc3c(c2)OCO3)CC1	–	–	–	–
OCCOc1ccc(CN2CCN(CCCc3ccccc3)C(CCO)C2)cc1 (stereo unspecified)	–	·	–	–
CC1(C)COC(/C=C/c2cccc([N+](=O)[O-])c2)=N1	?	–	–	1.4µM
N#CC(C#N)=C(Nc1ccc(F)cc1)SCc1cccc(Br)c1	?	–	–	7.9µM
CCC(=O)[C@]12O[C@@]3(C4C(=O)OCCC41)N(CC)C(C)=C(C(=O)OC)C(c1ccccc1)N3C2=O (stereo partly specified)	–[10 µM]	·	·	–[10 µM]
O=C(/C=C/c1cccs1)NC(=S)NNC(=O)c1ccccc1O	?	–	–	–
C=C(C)C1CCC(C)C(OC(C)=O)C1 (stereo unspecified)	–	·	·	–
COCCNC(=O)Cn1nc(-c2ccc(C)cc2)ccc1=O	–	·	–	–
CCC(=O)OCCNc1cc(Sc2nc3ccccc3s2)c2nonc2c1[N+](=O)[O-]	–	?	–	4.5µM
